Measurements reported in PubChem BioAssay (EPA / NIEHS).
Inconclusive results are not listed. The source made the active and inactive calls. The calls were made as follows, unless noted: active = hit-call score of the fitted dose curve at least 0.9, where 1 is the maximum; inactive = score below 0.9.

Columns and labels:
[1] = molecular target: Paired box protein Pax-6 (Homo sapiens) (UniProt P26367); experiment: ATG_Pax6_CIS: Attagene CIS-FACTORIAL HepG2 Assay for human Paired Box 6 (PAX6) (AID 2282956); conditions: HepG2 CIS-FACTORIAL PAX6 reporter transcription, RNA readout; actives raise or lower the signal
Procedure, shortened: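 HepG2 cells transiently transfected with multiplexed cis-promoter reporter units (endogenous TF activity) were dosed for 24 h. Reporter mRNA was quantified by RT-PCR, 6-FAM labeling, HpaI digestion and capillary electrophoresis; bidirectional fitting versus DMSO baseline.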

[2] = ATG_PXRE_CIS: Attagene CIS-FACTORIAL HepG2 Assay for human Pregnane X Receptor Element (PXRE) (AID 2282957); conditions: HepG2 Attagene CIS-FACTORIAL PXRE reporter, mRNA; actives raise or lower the signal
Procedure, shortened: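 Transfect HepG2 with MRTUs (cis promoter elements); dose chemical, incubate 24 h; isolate RNA, RT with oligo(dT), PCR, 6-FAM label, HpaI cut, CE. Gain/loss fit vs DMSO.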

[3] = ATG_PPRE_CIS: Attagene CIS-FACTORIAL HepG2 Assay for human Peroxisome Proliferator-activated Response Element (PPRE) (AID 2282958); conditions: HepG2 PPRE cis-element reporter, Attagene transcription factor profiling; actives raise or lower the signal
Procedure, shortened: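 Multiplexed reporter transcription units under cis-regulatory promoters were transfected into HepG2 cells to capture endogenous factor activity. A 24 h incubation preceded RNA isolation and fluorescent RT-PCR fragment analysis.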

[4] = ATG_RORE_CIS: Attagene CIS-FACTORIAL HepG2 Assay for human RAR-related Orphan Receptor Element (RORE) (AID 2282959); conditions: HepG2 Attagene cis-factorial RORE reporter, mRNA; actives raise or lower the signal
Procedure, shortened: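 Fluorescence intensity of reporter-specific cDNA fragments, separated by capillary electrophoresis, gives the signal. Source: HepG2 liver cells transiently transfected with cis-element reporters and exposed 24 h; DMSO-normalized bidirectional fit.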

[5] = ATG_Sox_CIS: Attagene CIS-FACTORIAL HepG2 Assay for human SRY-box transcription factor (SOX) (AID 2282960); conditions: HepG2 Attagene cis-factorial SOX reporter, mRNA; actives raise or lower the signal
Procedure, shortened: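 After 24 h of chemical treatment, transfected HepG2 reporter cells are lysed for total RNA. Transcript levels come from RT-PCR with labelled primer extension and capillary electrophoresis, analysed bidirectionally versus DMSO.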

[6] = ATG_SREBP_CIS: Attagene CIS-FACTORIAL HepG2 Assay for human Sterol Regulatory Element Binding (SREBP) (AID 2282962); conditions: HepG2 Attagene cis-factorial SREBP reporter, mRNA; actives raise or lower the signal
Procedure, shortened: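 HepG2 cells transiently transfected with multiplexed cis-element reporter units report endogenous transcription factor activity. After 24 h of chemical exposure, reporter mRNA was quantified by RT-PCR, 6-FAM labelling, HpaI digestion and capillary electrophoresis; bidirectional fits used DMSO as baseline.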

[7] = molecular target: Signal transducer and activator of transcription 3 (Homo sapiens) (UniProt P40763); experiment: ATG_STAT3_CIS: Attagene CIS-FACTORIAL HepG2 Assay for human Signal Transducer and Activator of Transcription 3 (STAT3) (AID 2282963); conditions: HepG2, Attagene cis-factorial STAT3 reporter transcription; actives raise or lower the signal
Procedure, shortened: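 HepG2 cells transiently transfected with multiple cis-element-driven reporter units report endogenous transcription factor activity. After 24 h compound exposure, reporter mRNA is measured by RT-PCR, 6-FAM labelling, HpaI digestion and capillary electrophoresis. Fitted bidirectionally versus DMSO.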

[8] = ATG_TA_CIS: Attagene CIS-FACTORIAL HepG2 Assay for human TA Basal Promoter (AID 2282964); conditions: HepG2 Attagene CIS-factorial TA basal promoter reporter; actives raise or lower the signal
Procedure, shortened: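 Cis-factorial format in HepG2: reporters report endogenous factors, not chimeric Gal4 fusions. After 24 h treatment, reporter transcripts were measured by RT-PCR-capillary electrophoresis fluorescence, analysed bidirectionally versus DMSO.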

[9] = ATG_TCF_b_cat_CIS: Attagene CIS-FACTORIAL HepG2 Assay for human T-Cell-Factor with beta-catenin (TCF/b-cat) (AID 2282965); conditions: HepG2 TCF/beta-catenin cis-reporter transcription, actives raise or lower the signal
Procedure, shortened: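 HepG2 cells transiently transfected with cis-promoter-driven multiplexed reporter units; reporter mRNA measured 24 h after dosing by RT-PCR, FAM labelling, HpaI digestion and capillary electrophoresis. Bidirectional fitting relative to DMSO baseline.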

[10] = ATG_TAL_CIS: Attagene CIS-FACTORIAL HepG2 Assay for human TAL Basal Promoter (AID 2282966); conditions: HepG2 Attagene cis-factorial TAL promoter reporter; actives raise or lower the signal;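 also: background control endpoint measuring basal TAL promoter reporter mRNA not a specific factor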
Procedure, shortened: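 Fluorescence of labelled reporter cDNA fragments, resolved by capillary electrophoresis, gave the readout. Human HepG2 liver cells carried transiently transfected cis-element reporter units and were treated for 24 hours; activity was fitted bidirectionally against DMSO.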

[11] = ATG_TGFb_CIS: Attagene CIS-FACTORIAL HepG2 Assay for human Transforming Growth Factor (TGF) (AID 2282967); conditions: HepG2 Attagene CIS TGFb reporter, mRNA transcription; actives raise or lower the signal
Procedure, shortened: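 Multiplexed cis-reporter HepG2 system, 24 h treatment; mRNA induction read by fluorescence after RT-PCR and CE; DMSO negative control, bidirectional curve fitting.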

[12] = ATG_VDRE_CIS: Attagene CIS-FACTORIAL HepG2 Assay for human Vitamin D Receptor Element (VDRE) (AID 2282968); conditions: HepG2 VDRE cis-reporter transcription, actives raise or lower the signal
Procedure, shortened: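 Transiently transfected HepG2 cells carrying cis-regulated reporter transcription units were exposed for 24 h. Reporter mRNA was measured by RT-PCR with fluorescent labelling and capillary electrophoresis, and fitted in both directions against DMSO.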

[13] = molecular target: X-box-binding protein 1 (Homo sapiens) (UniProt P17861); experiment: ATG_Xbp1_CIS: Attagene CIS-FACTORIAL HepG2 Assay for human X-box Binding Protein 1 (XBP1) (AID 2282972); conditions: HepG2 XBP1 cis-element reporter, Attagene multiplex; actives raise or lower the signal
Procedure, shortened: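 HepG2 cells transiently transfected with cis-regulated multiple reporter transcription units; endogenous transcription factor activity measured 24 hours after chemical dosing. Reporter mRNA quantified by RT-PCR, 6-FAM primer extension, HpaI digestion and capillary electrophoresis; bidirectional fitting versus DMSO.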

[14] = ATG_M_19_TRANS: Attagene TRANS-FACTORIAL HepG2 Assay for M19 Transcription Factor (Internal Marker) (AID 2282974; active = hit-call score of the fitted dose curve at least 0.9, where 1 is the maximum); conditions: HepG2 Attagene TRANS-FACTORIAL M19 internal marker reporter
Procedure, shortened: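 Measured here: internal-marker reporter transcript from HepG2 cells transfected with MRTUs, harvested at 24 h. cDNA PCR products were 6-FAM labelled by primer extension, cut with HpaI for 2 h at 37 C, and resolved by CE.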

[15] = molecular target: Estrogen-related receptor gamma (Homo sapiens) (UniProt P62508); experiment: ATG_ERRg_TRANS: Attagene TRANS-FACTORIAL HepG2 Assay for human Estrogen-Related Receptor gamma (ERRg) (AID 2282977; active = hit-call score of the fitted dose curve at least 0.9, where 1 is the maximum;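 also: hits increase reporter signal over DMSO so potencies reflect activators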); conditions: HepG2 Attagene TRANS reporter, ERRg transactivation
Procedure, shortened: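 HepG2 cells transiently transfected with multiplexed GAL4-UAS reporter units driven by chimeric NR-Gal4 proteins; 24 h exposure. Reporter mRNA quantified by RT-PCR, fluorescent labelling, HpaI digestion and capillary electrophoresis; gain of signal vs DMSO.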

[16] = molecular target: Transcription factor Sp1 (Homo sapiens) (UniProt P08047); experiment: ATG_Sp1_CIS: Attagene CIS-FACTORIAL HepG2 Assay for human Specificity Protein 1 (Sp1) (AID 2282961); conditions: HepG2 Sp1 cis-reporter transcription, actives raise or lower the signal
Procedure, shortened: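 Sp1-driven reporter mRNA, read as capillary electrophoresis fluorescence after RT-PCR, in transiently transfected HepG2 cells dosed for 24 h; signal change in either direction relative to DMSO.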

[17] = molecular target: Nuclear receptor subfamily 1 group I member 3 (Homo sapiens) (UniProt Q14994); experiment: ATG_CAR_TRANS: Attagene TRANS-FACTORIAL HepG2 Assay for human Constitutive Androstane Receptor (CAR) (AID 2282969; active = hit-call score of the fitted dose curve at least 0.9, where 1 is the maximum;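 also: activators raise reporter mRNA above DMSO so AC50 marks induction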); conditions: HepG2 Attagene TRANS-FACTORIAL CAR reporter
Procedure, shortened: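 HepG2 cells transiently transfected with GAL4-UAS reporter units; TRANS format reads activity of exogenous chimeric NR-Gal4 protein. After 24 h dosing, reporter mRNA quantified by RT-PCR, 6-FAM labelling and capillary electrophoresis; gain of signal fitted against DMSO.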

[18] = molecular target: Estrogen receptor (Homo sapiens) (UniProt P03372); experiment: ATG_ERa_TRANS: Attagene TRANS-FACTORIAL HepG2 Assay for human Estrogen Receptor alpha (ERa) (AID 2282970; active = hit-call score of the fitted dose curve at least 0.9, where 1 is the maximum); conditions: HepG2 Attagene TRANS ERa GAL4 reporter, mRNA
Procedure, shortened: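 Human liver HepG2, transient transfection of multiple GAL4-UAS reporter units; TRANS format (exogenous NR-Gal4 chimera). 24 h dosing. Readout: reporter mRNA, RT-PCR, 6-FAM primer extension, HpaI digest, capillary electrophoresis. Positive direction vs DMSO.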

[19] = molecular target: Steroid hormone receptor ERR1 (Homo sapiens) (UniProt P11474); experiment: ATG_ERRa_TRANS: Attagene TRANS-FACTORIAL HepG2 Assay for human Estrogen-Related Receptor alpha (ERRa) (AID 2282971; active = hit-call score of the fitted dose curve at least 0.9, where 1 is the maximum); conditions: HepG2 Attagene TRANS reporter, ERRa transactivation
Procedure, shortened: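 Reporter transcript induction was quantified by RT-PCR and capillary electrophoresis of FAM-labelled, HpaI-cut products after 24 h treatment of HepG2 cells carrying transiently transfected GAL4-UAS reporter units and an exogenous ERRa-Gal4 fusion; activity scored as increase over DMSO.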

[20] = ATG_GAL4_TRANS: Attagene TRANS-FACTORIAL HepG2 Assay for GAL4 (Internal Marker) (AID 2282976; active = hit-call score of the fitted dose curve at least 0.9, where 1 is the maximum); conditions: HepG2 Attagene TRANS GAL4 internal marker reporter
Procedure, shortened: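 First, HepG2 cells were transfected with reporter units under GAL4-UAS control. Next, they were treated with chemical for 24 h. Finally, RNA was reverse-transcribed, PCR-amplified, FAM-labelled and resolved by capillary electrophoresis, with induction scored against DMSO.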

Measured: AC50

Sequence of Nuclear receptor subfamily 1 group I member 3 (Homo sapiens) (Q14994 whole entry, looked up, the tested form may be a part): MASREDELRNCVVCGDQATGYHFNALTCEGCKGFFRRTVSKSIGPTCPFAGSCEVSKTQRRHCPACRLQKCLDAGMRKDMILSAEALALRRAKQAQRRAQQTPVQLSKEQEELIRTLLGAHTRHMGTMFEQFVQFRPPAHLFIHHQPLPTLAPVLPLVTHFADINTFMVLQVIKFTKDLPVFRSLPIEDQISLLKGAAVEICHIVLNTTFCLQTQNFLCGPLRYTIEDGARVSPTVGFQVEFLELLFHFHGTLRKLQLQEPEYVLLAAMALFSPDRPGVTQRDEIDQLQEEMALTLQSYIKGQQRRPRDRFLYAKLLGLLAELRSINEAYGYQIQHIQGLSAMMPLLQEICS
Sequence of Estrogen receptor (Homo sapiens) (P03372 whole entry, looked up, the tested form may be a part): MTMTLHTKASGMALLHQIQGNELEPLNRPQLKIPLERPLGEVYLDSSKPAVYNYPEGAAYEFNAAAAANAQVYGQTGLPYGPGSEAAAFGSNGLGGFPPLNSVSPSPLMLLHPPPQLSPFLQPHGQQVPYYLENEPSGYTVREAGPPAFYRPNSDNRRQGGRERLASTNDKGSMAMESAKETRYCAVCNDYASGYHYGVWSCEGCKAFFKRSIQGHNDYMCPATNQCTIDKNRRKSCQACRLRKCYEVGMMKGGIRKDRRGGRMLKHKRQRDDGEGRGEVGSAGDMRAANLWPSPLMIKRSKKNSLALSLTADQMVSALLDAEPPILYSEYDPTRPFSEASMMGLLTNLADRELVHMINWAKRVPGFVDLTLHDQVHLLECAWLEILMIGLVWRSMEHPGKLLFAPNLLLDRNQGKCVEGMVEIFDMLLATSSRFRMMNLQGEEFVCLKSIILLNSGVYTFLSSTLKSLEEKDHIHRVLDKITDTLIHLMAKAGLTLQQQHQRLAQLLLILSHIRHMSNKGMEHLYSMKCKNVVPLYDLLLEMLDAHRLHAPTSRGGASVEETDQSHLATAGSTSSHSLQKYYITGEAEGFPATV
Sequence of Transcription factor Sp1 (Homo sapiens) (P08047 whole entry, looked up): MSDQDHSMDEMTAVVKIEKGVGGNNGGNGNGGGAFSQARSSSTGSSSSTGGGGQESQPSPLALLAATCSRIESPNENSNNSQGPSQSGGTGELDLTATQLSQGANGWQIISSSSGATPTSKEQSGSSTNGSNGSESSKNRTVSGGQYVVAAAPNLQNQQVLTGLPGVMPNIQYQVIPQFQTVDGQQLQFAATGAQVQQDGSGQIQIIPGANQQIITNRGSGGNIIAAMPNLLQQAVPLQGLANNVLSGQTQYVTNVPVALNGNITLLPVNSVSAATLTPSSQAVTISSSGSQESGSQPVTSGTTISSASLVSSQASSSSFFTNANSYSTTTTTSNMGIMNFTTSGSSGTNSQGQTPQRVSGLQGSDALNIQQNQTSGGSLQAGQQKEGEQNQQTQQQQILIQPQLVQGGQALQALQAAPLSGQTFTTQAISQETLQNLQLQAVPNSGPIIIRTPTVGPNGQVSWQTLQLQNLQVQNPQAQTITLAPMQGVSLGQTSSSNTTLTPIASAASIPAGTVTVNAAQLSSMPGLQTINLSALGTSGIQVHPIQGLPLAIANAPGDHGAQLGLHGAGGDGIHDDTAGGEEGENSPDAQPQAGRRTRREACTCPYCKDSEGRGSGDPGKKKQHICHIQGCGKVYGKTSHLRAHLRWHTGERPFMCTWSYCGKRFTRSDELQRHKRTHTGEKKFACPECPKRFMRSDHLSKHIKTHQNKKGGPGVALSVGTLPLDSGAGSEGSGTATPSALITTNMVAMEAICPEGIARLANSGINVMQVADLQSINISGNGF
Sequence of Estrogen-related receptor gamma (Homo sapiens) (P62508 whole entry, looked up, the tested form may be a part): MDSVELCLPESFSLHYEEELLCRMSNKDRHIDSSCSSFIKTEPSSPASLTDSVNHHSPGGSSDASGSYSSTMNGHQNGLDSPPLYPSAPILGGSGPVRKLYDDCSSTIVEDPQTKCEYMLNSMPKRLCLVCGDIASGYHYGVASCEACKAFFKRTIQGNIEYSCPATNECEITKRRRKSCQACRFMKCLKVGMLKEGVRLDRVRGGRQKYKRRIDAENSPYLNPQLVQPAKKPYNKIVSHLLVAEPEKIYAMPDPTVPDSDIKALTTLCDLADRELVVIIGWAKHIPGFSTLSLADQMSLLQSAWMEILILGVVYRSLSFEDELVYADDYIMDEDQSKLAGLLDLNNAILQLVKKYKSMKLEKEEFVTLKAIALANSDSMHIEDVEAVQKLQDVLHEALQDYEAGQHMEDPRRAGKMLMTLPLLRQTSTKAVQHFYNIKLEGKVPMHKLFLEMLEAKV
Sequence of Signal transducer and activator of transcription 3 (Homo sapiens) (P40763 whole entry, looked up): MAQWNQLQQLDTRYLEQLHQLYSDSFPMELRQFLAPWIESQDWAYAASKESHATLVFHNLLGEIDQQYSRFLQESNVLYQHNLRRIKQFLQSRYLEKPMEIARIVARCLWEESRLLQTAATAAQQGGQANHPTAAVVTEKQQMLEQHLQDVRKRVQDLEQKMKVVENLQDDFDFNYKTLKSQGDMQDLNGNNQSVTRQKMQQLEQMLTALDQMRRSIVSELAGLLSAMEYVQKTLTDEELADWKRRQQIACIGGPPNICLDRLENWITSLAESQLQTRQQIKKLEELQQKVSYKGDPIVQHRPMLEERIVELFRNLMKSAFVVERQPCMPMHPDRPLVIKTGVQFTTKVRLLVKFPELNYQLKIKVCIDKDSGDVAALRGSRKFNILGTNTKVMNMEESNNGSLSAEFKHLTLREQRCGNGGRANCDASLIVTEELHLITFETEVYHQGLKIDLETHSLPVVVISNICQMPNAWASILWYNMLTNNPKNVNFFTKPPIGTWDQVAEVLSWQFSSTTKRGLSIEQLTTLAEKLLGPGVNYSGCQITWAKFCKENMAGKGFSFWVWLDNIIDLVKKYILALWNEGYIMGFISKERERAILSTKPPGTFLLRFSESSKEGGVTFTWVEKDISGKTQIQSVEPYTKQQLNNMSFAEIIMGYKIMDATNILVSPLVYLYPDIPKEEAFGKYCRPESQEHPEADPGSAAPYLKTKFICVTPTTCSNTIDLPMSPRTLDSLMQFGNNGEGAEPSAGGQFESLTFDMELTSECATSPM
Sequence of Paired box protein Pax-6 (Homo sapiens) (P26367 whole entry, looked up): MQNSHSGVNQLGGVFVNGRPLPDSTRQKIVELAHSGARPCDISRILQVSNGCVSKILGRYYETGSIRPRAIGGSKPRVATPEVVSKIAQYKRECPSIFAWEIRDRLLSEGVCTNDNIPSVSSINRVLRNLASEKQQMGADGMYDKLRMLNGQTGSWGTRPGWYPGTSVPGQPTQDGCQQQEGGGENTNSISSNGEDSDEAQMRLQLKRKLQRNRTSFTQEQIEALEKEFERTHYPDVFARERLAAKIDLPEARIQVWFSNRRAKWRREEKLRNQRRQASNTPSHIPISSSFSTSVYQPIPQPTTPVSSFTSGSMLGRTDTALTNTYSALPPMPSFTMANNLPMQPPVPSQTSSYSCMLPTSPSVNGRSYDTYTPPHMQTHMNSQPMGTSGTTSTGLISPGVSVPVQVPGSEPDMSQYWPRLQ
Sequence of X-box-binding protein 1 (Homo sapiens) (P17861 whole entry, looked up): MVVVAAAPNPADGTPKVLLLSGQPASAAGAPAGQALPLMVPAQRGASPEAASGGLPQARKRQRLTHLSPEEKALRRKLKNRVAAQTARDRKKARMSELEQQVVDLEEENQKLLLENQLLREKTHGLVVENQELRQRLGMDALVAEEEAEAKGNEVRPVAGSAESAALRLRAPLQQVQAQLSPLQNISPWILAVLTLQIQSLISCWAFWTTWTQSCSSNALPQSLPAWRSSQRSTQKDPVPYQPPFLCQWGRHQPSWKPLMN
Sequence of Steroid hormone receptor ERR1 (Homo sapiens) (P11474 whole entry, looked up, the tested form may be a part): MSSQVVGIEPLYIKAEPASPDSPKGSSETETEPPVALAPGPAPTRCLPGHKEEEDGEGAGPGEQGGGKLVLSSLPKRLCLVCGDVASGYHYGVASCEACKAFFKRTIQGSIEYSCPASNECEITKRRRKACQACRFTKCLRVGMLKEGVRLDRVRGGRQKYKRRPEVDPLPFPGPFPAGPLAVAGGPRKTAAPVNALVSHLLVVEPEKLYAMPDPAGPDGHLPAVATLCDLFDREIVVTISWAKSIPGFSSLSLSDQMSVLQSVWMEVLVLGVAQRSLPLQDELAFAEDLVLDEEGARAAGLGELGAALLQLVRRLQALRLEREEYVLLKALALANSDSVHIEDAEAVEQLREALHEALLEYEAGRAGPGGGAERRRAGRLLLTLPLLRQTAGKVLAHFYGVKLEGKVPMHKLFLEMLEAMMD

Cn1c([N+](=O)[O-])cnc1COC(N)=O
not listed: [16] | [17] | [18] | [19] | [20]
inactive: all other assays above

CCCCCCCCCCC=CC#N
active: [2] 27.5 µM | [18] 73.1 µM
not listed: [4] | [15] | [19] | [20]
inactive: all other assays above

CC(C)(C)C(=O)CCc1ccc(Cl)cc1
active: [2] 9.79 µM | [12] 41.2 µM | [18] 17.7 µM
not listed: [8] | [14] | [15] | [16] | [20]
inactive: all other assays above

CC(C)(C)c1ccc(N)cc1
active: [2] 24.2 µM
not listed: [14] | [16] | [19]
inactive: all other assays above

CC=CC(F)(F)C(F)(F)C(F)(F)F
not listed: [6] | [14] | [16] | [17] | [18] | [19]
inactive: all other assays above

O=C1CCCC(=O)O1
not listed: [4] | [15] | [18] | [19] | [20]
inactive: all other assays above

N[C@H]1C(O)O[C@H](CO)[C@H](O)[C@@H]1O (stereo not given in full)
not listed: [16] | [17] | [19]
inactive: all other assays above

ON(Cc1ccccc1)Cc1ccccc1
active: [2] 41.6 µM
not listed: [4] | [7] | [11] | [14] | [15] | [19] | [20]
inactive: all other assays above

c1cc(C(c2ccc(OCC3CO3)cc2)C(c2ccc(OCC3CO3)cc2)c2ccc(OCC3CO3)cc2)ccc1OCC1CO1 (stereo not given)
inactive: [3] | [5] | [6] | [7] | [11] | [20]
active: [1] 34.4 µM | [2] 7.01 µM | [16] 31.8 µM | [8] 72.2 µM | [9] 36.8 µM | [10] 44.8 µM | [12] 17 µM | [13] 22.9 µM

N#[N+]c1ccc2c(S(=O)(=O)[O-])cccc2c1O
not listed: [3] | [19]
inactive: all other assays above

CC(=O)OC1C2(C)CCC(C2)C1(C)C (stereo not given)
not listed: [4] | [12] | [14] | [17] | [19] | [20]
inactive: all other assays above

CCN(Cc1cccc(S(=O)(=O)O)c1)c1ccc(C(=C2C=CC(=[N+](CC)Cc3cccc(S(=O)(=O)[O-])c3)C=C2)c2ccccc2)cc1
active: [2] 20.6 µM | [11] 37.4 µM
not listed: [4] | [14] | [15] | [16] | [19]
inactive: all other assays above

CC(=O)NS(=O)(=O)c1ccc(N)cc1
not listed: [3] | [14] | [15] | [19]
inactive: all other assays above

CC1(C)O[C@@H]2C[C@H]3[C@@H]4C[C@H](F)C5=CC(=O)CC[C@]5(C)[C@H]4[C@@H](O)C[C@]3(C)[C@]2(C(=O)CO)O1
active: [2] 22.8 µM
not listed: [4] | [11] | [14] | [15] | [17] | [19] | [20]
inactive: all other assays above

COc1ccc(NC(C)=O)cc1N
inactive: [1] | [2] | [3] | [5] | [16] | [6] | [7] | [8] | [9] | [10] | [13]

C=CC(=O)OCCC(=O)O
not listed: [3] | [14] | [18]
inactive: all other assays above

COC(=O)c1sccc1S(N)(=O)=O
active: [2] 79.3 µM
not listed: [4] | [17] | [18] | [19] | [20]
inactive: all other assays above

CCc1ccc2c(c1)C(=O)c1ccccc1C2=O
active: [2] 3.01 µM | [12] 11.6 µM | [18] 4.61 µM
not listed: [3] | [14] | [15] | [19] | [20]
inactive: all other assays above
